Assay [1] is described as follows: stimulators of nuclear beta-catenin in C2C12, primary screen, imaging, WNT3A-conditioned medium, mouse C2C12, NPC library (AID 1117326; in the data active = nuclear beta-catenin stimulation mostly above about 4.2%, no sharp cut-off; inactive = mostly below about 10%). The following applies: stronger effect = higher value.
The nature of assay [2]: stimulators of insulin release from INS-1E, primary screen, cell-based, 5 mM glucose, NPC library (AID 1117329;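 active = compound raises insulin release from rat beta cells at 5 mM glucose, no numeric limit stated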). The following applies: rat INS-1E insulin secretion, at 10 µM, stronger effect = higher value.
A short description of assay [3]: growth inhibition of GSK3B-pretreated HCT116 cells – cell-based, CellTiter-Glo, 0.2 to 20 µM (AID 1117336;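 active = compounds lowering colon cancer cell viability after pretreatment blocking the GSK3B kinase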). The following applies: HCT116 viability after GSK3B inhibitor, at 20 µM, stronger effect = higher value.
Assay [4] in a line: inhibition of endothelial tube formation, primary screen, imaging, VEGF stimulated, CD31 staining, tube area, NPC library (AID 1117340;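 active = compound that reduces growth-factor-driven endothelial tube area in a mixed cell culture, no cutoff stated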). The following applies: VEGF-stimulated ADSC/ECFC co-culture, at 10 µM, stronger effect = higher value.
Assay [5] in a line: glucagon-like peptide 1 release enhancers, primary assay, NCI-H716 cell line, NPC library (AID 1117341;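 active = compound raises GLP1 secretion from the human gut endocrine cells, with no numeric limit stated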). The following applies: NCI-H716 cells, at 10 µM, stronger effect = higher value.
Assay [6] in a line: HCT116 colon cancer cell growth inhibition, primary screen, CellTiter-Glo luminescence, NPC library (AID 1117342;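 active = compounds that lower survival of HCT116 colon cancer cells in the luminescence readout, no numeric limit stated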). The following applies: at 20 µM (top of the series).
The nature of assay [7]: CellTiter-Glo luminescent readout of SW480 viability loss, NPC library primary (AID 1117343;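 active = compounds that lower viability of the colon cancer cells in the luminescence readout, with no numeric limit stated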). The following applies: CellTiter-Glo luminescence; at 20 µM (top of the series) unless noted.
Assay [8] in a line: decreased DLD-1 cellular survival, CellTiter-Glo luminescent readout, NPC compound collection, primary HTS (AID 1117346;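 active = compounds that lower survival of DLD-1 colon cancer cells in the luminescence readout, no cutoff given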). The following applies: DLD-1 viability, CellTiter-Glo luminescence; at 20 µM (top of the series). In general terms: In ATP-based viability assays light output follows the ATP content of the culture.
The subject of assay [9] is Aerobactin synthetase IucA (Klebsiella pneumoniae). The experiment in a line: IucA aerobactin synthetase inhibitors, biochemical, Tocris library, absorbance (AID 1345561; call rule not given here;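 note: 100% = enzyme without compound and 0% = no enzyme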). The following applies: purified IucA enzyme assay, absorbance (OD) read-out; stronger effect = lower value;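 tested at 8 µM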.
Assay [10] in a line: growth inhibition of DIPG glioma cells, dose response, cell-based, SU-DIPG-XIII, MIPE4.0, CellTiter-Glo, qHTS (AID 1347061; cut-off not given, nearly all actives have AC50 up to about 37 µM;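 note: cells exposed to compound for 48 hours before readout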). The following applies: SU-DIPG-XIII viability, CellTiter-Glo ATP luminescence.
A short description of assay [11]: viability loss in pontine glioma line – cell-based, SU-DIPG-XXV, MIPE5.0, CellTiter-Glo, qHTS, dose response (AID 1347065; cut-off not given, nearly all actives have AC50 up to about 26 µM;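 note: cells exposed to compound for 48 hours before ATP readout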). The following applies: CellTiter-Glo ATP luminescence.
A short description of assay [12]: SU-DIPG-XXV glioma cell viability, MIPE5.0 library, qHTS (AID 1347068; cut-off not given, nearly all actives have IC50 up to about 30 µM;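 for IC50: cells exposed to compound for 48 hours before viability readout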). For orientation: In qHTS, concentration-response curves come from the screen itself.
The nature of assay [13]: sensitizers of A549 cells to miR-34 induction, primary screen, imaging, A549 dox-inducible miR-34, nuclei and caspase counts (AID 1347080). The following applies: A549 miR-34 inducible, Hoechst nuclei count, 48 h.
Assay [14] is described as follows: viability rescue of complex I mutant cybrids, primary screen, cell-based, galactose medium, ATP luminescence (AID 1645843;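 active = z-score of at least 1.8 in each of two replicates, scored against plate mean and spread of sample wells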;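 note: positive z means more ATP and so rescue of galactose-driven cybrid death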). The following applies: complex I mutant cybrid cells, 72 h, stronger effect = higher value.
A short description of assay [15]: liver-stage malaria parasite growth inhibition, primary screen, cell-based, HepG2, luciferase luminescence, HepG2 viability (AID 624349; in the data active = parasite load remaining mostly below about 12%, no sharp cut-off; inactive = mostly above about 10%;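 note: 100% = mean of DMSO negative control wells on the same plate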). The following applies: P. berghei liver stage in HepG2, luciferase luminescence, concentration not given here; parasite load remaining: stronger effect = lower value; viability: measured here: HepG2 viability without parasites.
A short description of assay [16]: growth inhibition of DIPG glioma cells, dose response, cell-based, SU-DIPG-XVII, MIPE5.0, CellTiter-Glo, qHTS (AID 1347060; cut-off not given, nearly all actives have AC50 up to about 26 µM;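 note: cells exposed to compound for 48 hours before viability readout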). The following applies: SU-DIPG-XVII viability, CellTiter-Glo ATP luminescence.
The nature of assay [17]: growth inhibition of DIPG glioma cells, dose response, cell-based, JHH-DIPG-1, MIPE4.0, CellTiter-Glo, qHTS (AID 1347062; cut-off not given, nearly all actives have AC50 up to about 27 µM;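 note: cells exposed to compound for two days before readout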). The following applies: JHH-DIPG-1 viability, CellTiter-Glo ATP luminescence.
The nature of assay [18]: survival rescue of mitochondrial mutant cells in low glucose, primary screen, MELAS cybrids, Rieske KO mouse fibroblasts, CellTiter-Glo (AID 1508586;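 active = mean z-score across replicates of 1.96 or higher in either the MELAS or the Rieske mutant cell line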;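 note: z relative to plate mean and SD of compound and empty wells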).
Setting [19] is: stronger effect = lower value, cell number ratio, induced over uninduced.
The mark [20] stands for this setting: measured here: relative caspase fold change +Dox/-Dox.
[21] abbreviates: measured here: total cells with miR-34 induction, stronger effect = lower value.
Where [22] appears, read: measured here: total cells without miR-34 induction.

Several values for one entry are separate records, joined by “and”; a condition that tells them apart may be missing. Identical values can stand only once. Results filed as inconclusive are left out. Activity calls are given as the source filed them.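 Rule for the calls, unless noted: active = compounds whose cell count with miR-34 switched on is under 0.7 times the count with it off; inactive = the rest.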

Here are results for four molecules from PubChem BioAssay.

For the molecule `C[C@@H](CN1CC(=O)NC(=O)C1)N1CC(=O)NC(=O)C1`, the nuclear beta-catenin stimulation was 9.7% (inactive) in assay [1] (at 10 µM) and 13.9% in assay [1] (stimulation, at 2 µM). Also, the insulin secretion stimulation in [2] was 5.3% (inactive). Also, in assay [3], the viability decrease was 70.9% (active). Further, the tube area decrease in assay [4] is 37.9% (inactive). Further, the GLP1 secretion stimulation in [5] was -2.7% (inactive). The inhibition of viability in [6] is 62% (active). The figures for the viability decrease (inhibition) in assay [7] and in assay [8] were 53.1% (active) and 47.2% (inactive), respectively. For the same molecule, in assay [9], the remaining activity was 106% (inactive). Further, the molecule was called inactive in [10], in assay [11] and in assay [12]. Further, the fold change in [13] (setting [19]) was 0.977 (inactive); in assay [13] (setting [20]) it was 1.07. For the same molecule, the cell count was determined as 8720 in [13] (setting [21]) and 8920 in [13] (setting [22]). Further, the z-score in assay [14] was 0.075 (inactive).
For the molecule `CC[C@]1(O)C[C@H]2CN(CCc3c([nH]c4ccccc34)[C@@](C(=O)OC)(c3cc4c(cc3OC)N(C=O)[C@H]3[C@@](O)(C(=O)OC)[C@H](OC(C)=O)[C@]5(CC)C=CCN6CC[C@]43[C@@H]65)C2)C1`, the parasite load remaining in assay [15] was 14.9% (inactive). The same molecule registered a viability in [15] of 84%. Also, the nuclear beta-catenin stimulation in assay [1] (at 10 µM) is 44% (active); in [1] (stimulation, at 2 µM), 76%. Also, the insulin secretion stimulation in assay [2] was -1.1% (inactive). In addition, the viability decrease in assay [3] is 98.6% (active). In assay [4], the tube area decrease is 109% (active). The GLP1 secretion stimulation in assay [5] was 4.5% (inactive). Further, the inhibition of viability in assay [6] is 67% (active). The viability decrease (inhibition) in assay [7] was 56% (active); in assay [8] it was 59.1% (active). Moreover, the remaining activity in assay [9] is 121% (inactive). For the same molecule, the AC50 was 29.5 nM (active) in [16], 5.26 nM (active) in [17] and 29.5 nM (active) in assay [11]. In assay [12], the half-inhibitory concentration (IC50) is 235 nM (active). Moreover, the fold change in assay [13] (setting [19]) is 0.912 (inactive) and 1.12 (inactive); in assay [13] (setting [20]), 1.85 and 0.866. The cell count in assay [13] (setting [21]) is 1380 and 1910; in assay [13] (setting [22]) it was 1510 and 1710. Moreover, the z-score was -2.16 (inactive) in assay [18] (MELAS cybrid survival, CellTiter-Glo 48 h, stronger effect = higher value); 1.73 in assay [18] (Rieske KO mouse fibroblast survival, CellTiter-Glo 72 h); -0.515 (inactive) and -1.81 (inactive) in assay [14].
As for `FC(F)(F)c1ccccc1-n1ccnc1`, the nuclear beta-catenin stimulation is 1.3% (inactive) in assay [1] (at 10 µM) and -0.4% in assay [1] (stimulation, at 2 µM). In addition, the insulin secretion stimulation in assay [2] is 1.7% (inactive). Moreover, the viability decrease in assay [3] is 2% (inactive). The tube area decrease in assay [4] is -7.9% (inactive). The GLP1 secretion stimulation in assay [5] is -1.9% (inactive). Further, the inhibition of viability in [6] was 2.03% (inactive). In addition, the viability decrease (inhibition) in [7] was -83.5% (inactive); in assay [8], 4.5% (inactive). The remaining activity in [9] is 102% (inactive). Also, the fold change in assay [13] (setting [19]) was 0.976 (inactive) and 0.948 (inactive) and 0.969 (inactive); in assay [13] (setting [20]), 1.92 and 1.05 and 0.962. The cell count in [13] (setting [21]) was 9410 and 5980 and 9120; in assay [13] (setting [22]), 9640 and 6310 and 9410. Also, the z-score in assay [14] is 0.425 (inactive) and 1.96 (inactive).
As to `Cc1cc(C)c(/C=C2\C(=O)Nc3ccccc32)[nH]1`, the parasite load remaining in [15] was 27.2% (inactive). In assay [15], this molecule showed a viability of 69.7%. In addition, the nuclear beta-catenin stimulation in [1] (at 10 µM) is 9.9% (inactive); in assay [1] (stimulation, at 2 µM), 0.7%. Moreover, the insulin secretion stimulation in [2] is -0.8% (inactive). In addition, in [3], the viability decrease was 20.1% (inactive). Moreover, in assay [4], the tube area decrease is 99.7% (active). Moreover, the GLP1 secretion stimulation in assay [5] was 12.8% (inactive). For the same molecule, in assay [6], the inhibition of viability was -18.7% (inactive). Moreover, the viability decrease (inhibition) in [7] is 48.7% (inactive); in assay [8], 37.2% (inactive). Also, in assay [9], the remaining activity was 104% (inactive). The fold change in assay [13] (setting [19]) is 1.05 (inactive) and 0.921 (inactive) and 0.87 (inactive); in assay [13] (setting [20]) it was 0.773 and 1.14 and 1.43. The cell count in [13] (setting [21]) is 4600 and 5070 and 6640; in assay [13] (setting [22]) it was 4380 and 5510 and 7630. The z-score in [14] is 0.06 (inactive) and 0.095 (inactive).

The term remaining activity denotes the signal under treatment as a percentage of the control signal. A word on the viability: it is a per cent measure of how many cells are alive, often set against a control. The term AC50 denotes the midpoint of the concentration-response curve, whichever way the signal moves. By IC50 is commonly meant the concentration needed to halve the response being measured.
